Measurements reported in ChEMBL document CHEMBL4513216, “Probing the Open Global Health Chemical Diversity Library for Multistage-Active Starting Points for Next-Generation Antimalarials” (ACS Infect Dis, 2020).
Out of some 69,000 compounds screened, about 8,600 (12%) showed an effect of 50% or more. For the sample, strong results were picked, then their nearest neighbours and some compounds at random.

What follows are molecules tested on Plasmodium berghei (assay: Screen against P. berghei liver stage (PbLuc), transformed with Luciferase, at 10uM). Conditions: tested at 10 uM.
Type: functional, HepG2
In the case of Cc1ccc(CN(C)C(=O)CN2CCCC2Cn2cncn2)cc1 (stereo not drawn), the INHIBITION is reported as 42.4%.
Work on CCc1nc(C2CCCN2Cc2nnc(CC)o2)no1 (stereo not drawn) yielded an INHIBITION of -0.219%.
CCCOc1ccc2ccccc2c1CN1CC[C@@]2(O)CCNC[C@H]2C1 gave an INHIBITION of 5.41%.
Work on CN(C)C(=O)COCC1CN(Cc2ccsc2)Cc2nccn2C1 (stereo not drawn) yielded an INHIBITION of 46.2%.
Molecule CC(C)c1ccccc1OCCNC(=O)N1CCC(CC(N)=O)CC1 has an INHIBITION of 5.76%.
Molecule Cc1cccc(CN2CCC3(CC2)COC(COCC2CC2)C3)n1 (stereo not drawn) has an INHIBITION of 43%.
Molecule Cn1c(N2CCOCC2)nc2cc(C(=O)NCc3cccnc3)ccc21 has an INHIBITION of 48.2%.
Molecule O=C(O)c1coc(COc2cccc3cnccc23)n1 has an INHIBITION of -2.46%.
For CN1CCCC1CNC(=O)CCOc1ccc(Cl)cc1 (stereo not drawn), the INHIBITION was -11.98%.
CC(C)Nc1cccc(CNC(=O)N2CCC(N3CC=CC3)C2)c1 (stereo not drawn) showed an INHIBITION of 19.4%.
Molecule Cc1nnc([C@@H]2CC[C@@H]3[C@@H](CCN3C3CCOCC3)O2)o1 has an INHIBITION of 60.3%.
In the case of CC(C)C[C@H](NC(=O)Nc1ccc(F)c(Cl)c1)C(=O)O, the INHIBITION is reported as 47.1%.
COC(=O)CCc1c(C)nn(-c2nc(C)cc(=O)[nH]2)c1C gave an INHIBITION of -12.6%.
Cc1nc(CN(C)C2CCN(CCc3cnn(C)c3)C2)no1 (stereo not drawn) showed an INHIBITION of 11.2%.
In the case of CCN(Cc1nc(-c2ccco2)no1)Cc1cccc2c1OCO2, the INHIBITION is reported as 55%.
In the case of Cc1cc(C(F)(F)F)nc(C2(C)CCCN2CC(N)=O)n1 (stereo not drawn), the INHIBITION is reported as 14.385%.
Cc1cccc(N2CCOCC3(C2)CN(c2cncnc2)C(=O)CO3)n1 (stereo not drawn) gave an INHIBITION of 33.5%.
For Cc1nn2c(N3CCC(O)C3)cc(-c3ccccc3)nc2c1C (stereo not drawn), the INHIBITION was 38.5%.
CN(Cc1ccccc1OC(F)(F)F)C(=O)C1CC1 gave an INHIBITION of 82.7%.
For O=C(c1ccoc1)N(Cc1cccnc1)C1CC1, the INHIBITION was 17.1%.
With CC(=O)Nc1cc2c(cc1C)OCO2 the INHIBITION was 19.3%.
Work on COc1cc(N2CCC3(CCN(Cc4csc(C)n4)C3)CC2)ncn1 yielded an INHIBITION of 55.7%.
In the case of O=C(c1ccc[nH]1)N1CCc2cc(S(=O)(=O)N3CCOCC3)ccc2C1, the INHIBITION is reported as 42.8%.
Cc1noc(OCc2ccc(C#N)cc2)n1 showed an INHIBITION of 64.5%.
COCC(=O)N1CC[C@@H](N2CCOCC2)[C@@H]1Cc1cccnc1 showed an INHIBITION of 27.6%.
Work on COc1ccc2c(c1)OCC(Cc1ccc(N)cn1)C2 (stereo not drawn) yielded an INHIBITION of -93%.
COCCOc1ccccc1CNCC1COC2(CCCC2)O1 (stereo not drawn) was tested, and the INHIBITION was 81.5%.
For C1CC(CN2C[C@@H]3C[C@@H](c4nnc(C5CC5)o4)O[C@@H]3C2)CCO1, the INHIBITION was 3.58%.
